Measurements published in PubChem BioAssay (Tox21).
Inconclusive results are not listed. Values without a mark were called inactive. Active and inactive are the calls of the source. The call rests on the fitted dose curve; in most records, active means well fitted cell-killing curve with a large enough effect in the repeat runs; inconclusive means weak or mixed curves, or effect the other way; inactive means no such curve, though single readings can be large or run the other way.

assay: qHTS assay to identify small molecule agonists of the vitamin D receptor (VDR) signaling pathway - cell viability counter screen (AID 743224); conditions: VDR-bla HEK293T viability, CellTiter-Glo luminescence, 16 h; series mostly up to 62.6 µM; activity change, negative = cytotoxicity: at the top concentration; further: nearly all actives have a fitted effect of over 50% in size
Description: U.S. Tox21 Program National Center for Advancing Translational Sciences [NCATS] NIH Chemical Genomics Center [NCGC] U.S. Environmental Protection Agency [EPA] National Institutes of Environmental Health Sciences [NIEHS] National Toxicology Program [NTP] U.S. Food and Drug Administration [FDA] Tox21 Assay Overview: The vitamin D receptor (VDR), a member of nuclear hormone receptor superfamily, plays a critical role in calcium homeostasis and bone metabolism. It is also involved in cell differentiation and growth, and thrombogenicity. […] The cytotoxicity of the Tox21 compound library against the VDR-bla cell line was tested in parallel by measuring the cell viability using CellTiter-Glo assay (Promega, Madison, WI) in the same wells.
Tox21 Assay Protocol Summary: VDR-bla cells were dispensed at 2,000 cells/6 uL/well into black wall/clear-bottom 1536-well plates using a Multidrop Combi (Thermo Fisher Scientific, Waltham, MA) dispenser. After the assay plates were incubated at a 37C and 5% CO2 for 4 h, 23 nL of compounds dissolved in DMSO, positive controls or DMSO only was transferred to the assay plate by a Pintool station (Kalypsys, San Diego, CA). The plates were incubated at 37C and 5% CO2 for 16 h. After 1 uL of LiveBLAzerTM B/G FRET substrate was added using a Bioraptr Flying Reagent Dispenser (FRD) workstation (Beckman Coulter, Indianapolis, IN, USA), the plates were incubated at room temperature for 2 h, and fluorescence intensity was measured by an Envision plate reader (PerkinElmer, Shelton, CT). For cell viability readout that measures cytotoxicity, 3 ul/well of CellTiter-Glo reagent was added into the assay plates using a FRD. After 30 min incubation at room temperature, the luminescence intensity in the plates was measured using a ViewLux (PerkinElmer) plate reader.
On the % scale 0 is the no-effect control and ±100 the full control effect; potency means the concentration at half of the fitted maximal effect.

SMILES | activity change, negative = cytotoxicity | Potency
Cc1cc(C(C)(C)C)c(O)c(C)c1CC1=NCCN1 | -1.86% | 
O=C(O)Cc1ccc(Cl)cc1Cl | -11.3% | 
CCOC(=O)CC(=O)c1ccccc1 | 1.77% | 
O=Cc1ccc(Cl)c(Cl)c1 | 1.24% [at 81.1 µM] | 
CCCCC(CC)COCCO (stereo not given) | -16.4% | 
O=C(NCCN1CCOCC1)c1ccc(Cl)cc1 | -3.47% | 
On1nnc2ccccc21 | -2.37% | 
CC/C=C\CC1=C(C)CCC1=O | 4.18% | 
Cc1ccc2ccc(Cl)cc2n1 | 17.9% | 
Nc1nnc(-c2cccc(Cl)c2Cl)c(N)n1 | 15.2% | 
CCN1CCc2nc(N)oc2CC1 | 8.98% | 
CC(=O)Nc1cccc(C)c1 | -0.979% [at 81.1 µM] | 
CCCCCCOc1ccccc1C(N)=O | -0.928% | 
CCC(C)NC(N)=O (stereo not given) | -7.15% | 
O=S(=O)(O)c1ccc2cc(O)c(S(=O)(=O)O)cc2c1 | 1.26% | 
CN1C(C)(C)CCCC1(C)C | 1.65% | 
CC(C)CC(=O)O | -2.97% | 
Cc1ccccc1N=O | 8.95% [at 81.1 µM] | 
CC(C)C[C@H](NC(=O)CNC(=O)[C@H](Cc1ccc(O)cc1)NC(=O)[C@H](CO)NC(=O)[C@H](Cc1c[nH]c2ccccc12)NC(=O)[C@H](Cc1cnc[nH]1)NC(=O)[C@@H]1CCC(=O)N1)C(=O)N[C@@H](CCCN=C(N)N)C(=O)N1CCC[C@H]1C(=O)NCC(N)=O (stereo in doubt) | 0.348% | 
C[C@H](CCC(=O)O)[C@H]1CC[C@H]2[C@@H]3C(=O)C[C@@H]4CC(=O)CC[C@]4(C)[C@H]3CC(=O)[C@]12C | 0.316% | 

SMILES | activity change, negative = cytotoxicity | Potency
CC1=C(C(=O)O)N2C(=O)[C@@H](NC(=O)[C@H](N)c3ccc(O)cc3)[C@H]2SC1 | 6.42% | 
CCc1ccc(C=O)cc1 | 21.2% | 
C=C(C)C(=O)OCc1ccccc1 | 0.324% | 
O=C1c2cccc3c2[C@H](CCC3)CN1[C@@H]1CN2CCC1CC2 | -13.8% | 
C=C(C)C(=O)OCCN(CC)CC | -11.8% | 
CC(S)C(=O)NCC(=O)O (stereo not given) | 1.55% | 
COc1nccnc1NS(=O)(=O)c1ccc(N)cc1 | -0.808% | 
Cc1cc(NC(=O)C2=C(O)c3ccccc3S(=O)(=O)N2C)no1 | 15.2% | 
CCOC(=O)[C@H](CCc1ccccc1)N[C@@H](C)C(=O)N1C(=O)N(C)C[C@H]1C(=O)O | 1.55% | 
OC[C@H](Cc1cccc(O)c1)[C@H](CO)Cc1cccc(O)c1 | -6.44% [at 81.1 µM] | 
O=C(O)Cc1cn(-c2ccccc2)nc1-c1ccc(Cl)cc1 | -5.29% | 
NCCN1CCOCC1 | 0.423% | 
CCCCNC1CC(C)(C)NC(C)(C)C1 | 0.471% | 
O=C(NCCc1c[nH]c2ccccc12)c1cccnc1 | -0.176% | 
CC(=C(CCOC(=O)C(C)C)SSC(CCOC(=O)C(C)C)=C(C)N(C=O)Cc1cnc(C)nc1N)N(C=O)Cc1cnc(C)nc1N | 2.29% | 
C[C@H](N)[C@H](O)c1cccc(O)c1 | -4.64% | 
Cc1cccc2nccnc12 | -1.51% | 
CC[C@H](C)C(=O)O[C@H]1C[C@H](O)C=C2C=C[C@H](C)[C@H](CC[C@@H](O)C[C@@H](O)CC(=O)O)[C@H]21 | 11.4% | 
CCCOC(=O)C(C)O (stereo not given) |  | 56.1 µM (active)
COc1ccc(S(=O)(=O)N2c3ccc(Cl)cc3[C@@](O)(c3ccccc3Cl)[C@H]2C(=O)N2CCC[C@@H]2C(N)=O)cc1OC | 20.7% | 
